Screening results (PubChem BioAssay)
In the library only some 6.1% were active in any assay of this set; here they are far more common.
D1 antag: Antagonist of Human D 1 Dopamine Receptor: qHTS; AID 504652, 2011; activity change, negative = inhibition, % at 10 µM; actives 3.2% (n = 360,000); D(1A) dopamine receptor (Homo sapiens), P21728; HEK293 TREx D1 cells, calcium flux, dopamine EC80; hits give low values; in the data active means activity change below about -30%; further: on the % scale 0 is the no-effect control and ±100 the full control effect
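Compound effects on dopamine-evoked calcium signalling were measured in tetracycline-induced HEK293 Trex D1 cells. Dopamine at EC80 followed a 180 s compound pre-read, and fluorescence was tracked kinetically for 180 s more.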
D1 agonist: Allosteric Agonists of the Human D1 Dopamine Receptor: qHTS | D(1A) dopamine receptor (Homo sapiens), P21728 | HEK293 T-REx D1 cells, calcium flux, agonist mode | activation, % at 2 µM | actives 1% (n = 360,000) | AID 504660, 2011; in the data active means activation above about 30%; further: 0% is about no effect
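Inducible HEK293 T-REx D1 cells, force-coupled to calcium signalling, were plated at 4000 cells/well with tetracycline and held overnight at 30 C. After no-wash calcium dye loading, compound-evoked calcium rise over 180 s flagged agonists.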
DRD3 agonist: qHTS of D3 Dopamine Receptor Agonist: qHTS | D(3) dopamine receptor (Homo sapiens), P35462 | D3R DiscoveRx beta-arrestin cells, luminescence, 90 min | max activation, % | actives 0.58% (n = 410,000) | AID 652048, 2013; in the data active means max activation above about 30%; further: 0% is about no effect
Target sequence (P35462 whole entry, looked up): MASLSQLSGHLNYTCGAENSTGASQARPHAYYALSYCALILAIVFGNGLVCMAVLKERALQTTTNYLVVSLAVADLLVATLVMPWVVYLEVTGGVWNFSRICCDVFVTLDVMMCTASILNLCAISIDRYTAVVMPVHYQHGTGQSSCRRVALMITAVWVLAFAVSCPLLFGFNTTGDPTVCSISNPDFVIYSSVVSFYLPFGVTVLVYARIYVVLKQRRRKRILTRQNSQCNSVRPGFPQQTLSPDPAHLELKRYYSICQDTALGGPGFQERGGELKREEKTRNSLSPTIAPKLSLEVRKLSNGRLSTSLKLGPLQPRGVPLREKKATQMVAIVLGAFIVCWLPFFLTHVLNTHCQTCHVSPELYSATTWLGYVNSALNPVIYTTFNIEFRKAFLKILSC
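Agonist mode: compounds and dopamine controls were applied to plated cells for 90 min at 37 degrees C after an overnight attachment at 1500 cells/well. Luminescent read-out followed 30 - 60 minutes at room temperature with DiscoveRx detection reagent.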
D1 PAM: Potentiators of Human D1 Dopamine Receptor: qHTS | D(1A) dopamine receptor (Homo sapiens), P21728 | HEK293 TREx D1 cells, calcium flux, dopamine EC20 potentiation | potentiation, % at 10 µM | actives 0.036% (n = 360,000); in the data active means potentiation above about 30%; further: 0% is about no effect
D3 antag: qHTS of D3 Dopamine Receptor Antagonist: qHTS | D(3) dopamine receptor (Homo sapiens), P35462 | D3R cells, DiscoveRx beta-arrestin luminescence, antagonist mode; hits give low values | max response, negative = inhibition, % | actives 2.5% (n = 360,000); in the data active means max response below about -50%; inconclusive means no clear call, values can overlap the other calls; further: on the % scale 0 is the no-effect control and ±100 the full control effect
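Cells plated overnight at 1500 cells/well, then exposed to library compounds with dopamine controls for 90 minutes at 37 degrees C. DiscoveRx reagent added for 30–60 minutes at room temperature; luminescence read, quantitative HTS format.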
* = called active by the depositor; ? = inconclusive; · = not tested or not shown; ! = not confirmed by another sample.

SMILES	D1 antag	D1 agonist	DRD3 agonist	D1 PAM	D3 antag
CCCCNC(=O)c1ccc2c(=O)n(Cc3ccc(OC)cc3)c(=O)[nH]c2c1	7.9	1.8	6.6	-0.6	·
Cn1cnc(S(=O)(=O)N2CCCC(C(=O)NCc3ccc(Cl)cc3)C2)c1 (centres undefined)	-0.1	-1.9	4.3	-0.5	·
Cc1ccc(NC(=O)c2nc(-c3ccncc3)no2)c(Cl)c1	-47.4*	11.8	-15.9	-4.3	·
CCSC1=C(C#N)C(c2cccc(O)c2)CC(=O)N1 (centres undefined)	-15.7	2.5	-1.1	-6.7	-4.5
Cc1cc2nc(-c3ccc[nH]c3=O)n(Cc3ccc(F)cc3)c2cc1C	-10.8	3.8	-13.3	-0.7	?
Cc1nn(Cc2ccc(C(=O)NN)cc2)c(C)c1Cl	-43.9*	2.1	-8.1	4.3	-0.7
Cc1ccc(OCCNCc2ccccc2)c(C)c1	-2.0	17.9	-10.4	-4.8	-69.9*
COc1ccc(CCC(=O)NCCc2csc(-c3ccc(F)cc3)n2)cc1	-12.6	-1.5	9.8	-0.2	·
O=C(CCSCc1ccccc1Cl)NCc1ccc(F)cc1Cl	-19.1	68.0*	0.7	-0.8	·
COC(=O)c1ccc(NC(=S)NCCc2ccccc2C)cc1	-35.7*	23.5	-8.2	-4.5	-24.3
Cc1ccc(C2(C)NC(=O)N(CC(=O)Nc3ccc4c(c3)CCC4)C2=O)cc1 (centres undefined)	-5.5	9.6	0.4	1.9	-7.1
C#CCOCCOCCOCCNc1nc(N2CCN(C(=O)CCCCCCCCCCNC(=O)Cn3cc(C[C@@H](C)O)nn3)CC2)nc(N2CCN(C(=O)CCCCCCCCCCNC(=O)[C@H](CCCCN)n3cc(CCCC(=O)O)nn3)CC2)n1	-1.1	9.0	-4.5	-1.1	-24.6
Cc1ccc2nc(C3CCCCC3)c(CC(C)(C)C)n2c1	·	·	1.7	·	33.0
CN1CCN(C(=O)CCN2C(=O)/C(=C\c3ccc(Cl)cc3)SC2=S)CC1	-43.5*	16.0	-8.0	-2.6	-11.6
O=C(N/N=C/c1ccc(OCc2ccccc2)cc1)c1cc[n+](Cc2ccccc2)cc1	4.8	0.4	-3.1	0.2	-59.3*
O[C@H]1C[C@H](c2ccccc2)N(Cc2cccs2)C[C@@H]1n1cc(-c2ccc(F)cc2)nn1	·	·	0.9	·	0.0
CCCN(CCC)C(=O)CN1C(=O)CSc2ccc(S(=O)(=O)N3CCC(C)CC3)cc21	-90.7*	3.1	10.9	-5.2	·
CCCOc1ccc(CNC(=O)c2cc3ccccn3n2)cc1	-15.6	0.1	-8.7	2.0	·
COC(=O)c1cc(-c2ccccc2)c2c(=O)n(C)c(=O)n(C)c2n1	-3.1	1.4	·	-1.6	·
O=C(CSc1nc2ccccc2[nH]1)N1CCCCC1	6.9	1.4	-15.8	-1.8	-96.2*
C[C@H](CO)N1C[C@H](C)[C@@H](CN(C)Cc2ccc3c(c2)OCCN3C)OCc2cnnn2CCCC1=O	·	·	-5.3	·	-87.6*
O=C(Nc1ccc(Oc2cccnc2)cc1)c1ccc([N+](=O)[O-])cc1	-31.0*	36.7*	2.1	-8.6	-9.7
CCOc1ccc(S(=O)(=O)N(CCO)CCO)cc1-c1nc2c(C(C)(C)C)nn(C)c2c(=O)[nH]1	-1.3	0.9	0.8	30.4*	0.0
COc1ccccc1Nc1ccncc1[N+](=O)[O-]	-48.2*	12.0	-0.5	-4.5	2.6
O=C(NCc1cccs1)c1ccc(CS(=O)Cc2cccc(Cl)c2)o1 (centres undefined)	17.0	2.3	2.1	-4.3	2.6
SMILES	D1 antag	D1 agonist	DRD3 agonist	D1 PAM	D3 antag
Cc1ccc(NC(=O)C(c2ccccc2)C2CCCC2)cc1 (centres undefined)	-34.4*	6.6	3.7	-10.3	5.1
Cc1ccc(Cl)cc1N1CCN(C(=O)c2ccc3c(c2)CCN3S(=O)(=O)c2ccccc2)CC1	27.2	3.4	3.1	-1.6	·
Nc1nc(Cl)cc(NCCc2ccc(O)cc2)n1	-9.1	16.3	-24.6	-7.0	1.6
COc1ccc(-c2cc(C(=O)Nc3cc(OC)cc(C(=O)Nc4cccc(C(F)(F)F)c4)c3)[nH]n2)cc1	-30.8*	10.3	-6.6	-4.2	5.1
Cc1ccc(O)c(C(=O)c2cc(C#N)c3nc4ccccc4n3c2)c1	6.9	62.1*	9.9	7.8	9.7
COCCOC1CCN(Cc2cn(Cc3ccccc3)nc2-c2cc3ccccc3o2)CC1	7.7	7.1	-12.8	0.2	-19.3
CCOC(=O)c1c(-c2ccccc2)oc2ccc(NS(=O)(=O)c3cc(C)c(C)cc3C)cc12	3.1	5.4	-4.8	2.2	·
CCCOc1ccc(-c2nnn(CC(=O)N3CCC(C)CC3)n2)cc1	-3.2	1.6	12.5	-5.2	8.2
Cc1cc(NC(=O)c2cccc(S(=O)(=O)N3CCCCCC3)c2)n(-c2ccccn2)n1	5.5	2.5	-7.4	9.3	-54.9*
Cc1ccc(-n2nnnc2SCC(=O)Nc2sccc2C#N)cc1	-65.7*	11.2	-3.8	-5.0	?
NC(N)=Nc1nc(C2COc3ccccc3O2)cs1 (centres undefined)	-30.6*	10.4	8.2	-9.2	8.7
O=C(CCNC(=O)c1ccc(Cl)cc1)NCC(c1ccco1)N1CCCCC1 (centres undefined)	13.3	0.9	-0.7	-8.4	0.0
COCCN(C(=O)COC(=O)C1(C)CC1(Cl)Cl)c1c(N)n(Cc2ccccc2)c(=O)[nH]c1=O (centres undefined)	1.9	3.1	-11.7	-5.8	-10.4
O=C(O)C1CCCCC1C(=O)Nc1ccccc1Nc1ccccc1 (centres undefined)	-41.0*	3.2	-3.2	-7.5	-14.6
O=C1N/C(=N/O)S/C1=C/c1cccc([N+](=O)[O-])c1	-18.4	2.7	3.3	1.4	-4.8
COc1ccc(C(=O)Nc2cccc(C(=O)O)c2)cc1S(=O)(=O)N1CCCC1	7.8	-0.9	4.6	0.1	-2.5
O=C(CCSCc1cccc(Cl)c1)NCc1ccc(F)cc1Cl	-0.3	9.7	8.0	3.1	·
Nc1c(-c2ccc(Cl)cc2)cnn1-c1ccccc1	-3.5	0.4	-8.1	-2.6	-10.9
CCOC(=O)c1c(NC(=O)CCS(=O)(=O)c2ccccc2)sc2c1CCN(C(C)C)C2	-0.5	4.5	-6.6	0.9	10.3
Cc1ccnc(SCc2ccc([N+](=O)[O-])cc2)n1	-11.0	0.1	-4.5	1.6	-57.4*
Cc1nc2ccccc2n1CC(O)COc1ccccc1Cl (centres undefined)	-45.8*	19.7	2.3	-7.8	3.5
